Screens from PubChem BioAssay.
LmPK inh – qHTS Assay for Inhibitors of Leishmania Mexicana Pyruvate Kinase (LmPK) | Q27686 | purified LmPK, Kinase-Glo ATP luminescence, 1 h | Potency, µM (titrated, usually from 57.5 µM), without a hit: top-dose activity change, negative = inhibition, usual class: inhibitors | actives 0.37% (n = 290,000); further: potency means the concentration at half of the fitted maximal effect; on the % scale 0 is the no-effect control and ±100 the full control effect
Target sequence (Q27686 whole entry, looked up): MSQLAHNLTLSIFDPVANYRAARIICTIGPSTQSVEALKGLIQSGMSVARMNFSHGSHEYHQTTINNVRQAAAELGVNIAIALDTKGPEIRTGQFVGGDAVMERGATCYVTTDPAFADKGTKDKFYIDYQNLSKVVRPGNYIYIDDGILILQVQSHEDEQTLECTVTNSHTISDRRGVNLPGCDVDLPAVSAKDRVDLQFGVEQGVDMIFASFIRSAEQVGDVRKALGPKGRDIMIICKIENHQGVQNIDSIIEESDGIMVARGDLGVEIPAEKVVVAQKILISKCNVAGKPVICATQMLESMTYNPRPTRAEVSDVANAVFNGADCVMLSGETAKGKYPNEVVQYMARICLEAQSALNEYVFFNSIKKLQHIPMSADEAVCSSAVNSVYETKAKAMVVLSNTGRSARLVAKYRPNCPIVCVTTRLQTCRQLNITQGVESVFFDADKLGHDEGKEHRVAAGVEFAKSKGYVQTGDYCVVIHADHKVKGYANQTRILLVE
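0.1 nM LmPK, 0.5 mM PEP, 0.1 mM ADP; 50 mM imidazole pH 7.2, 7 mM MgCl2, 50 mM KCl; 1 h RT. Kinase-Glo luminescence readout, normalized to no-enzyme (full inhibition) and uninhibited wells.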
Pf growth 96h – Primary qHTS for delayed death inhibitors of the malarial parasite plastid, 96 hour incubation; P. falciparum luciferase reporter growth, 96 h; Potency, µM (top dose mostly 28.7 µM), for the others: top-dose activity change, negative = inhibition, hits mostly inhibitors; actives 6.9% (n = 320,000); AID 504834, 2011; further: potency means the concentration at half of the fitted maximal effect; on the % scale 0 is the no-effect control and ±100 the full control effect
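Two parasite generations (96 h, 37 C, 5% CO2) of compound exposure in infected erythrocytes (0.05% parasitemia, 2% hematocrit). Luciferase-reporter P. falciparum; decreased luminescence indicates inhibited growth, aimed at apicoplast-acting delayed death.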
Pf growth 48h – Primary qHTS for delayed death inhibitors of the malarial parasite plastid, 48 hour incubation. P. falciparum luciferase growth in erythrocytes, 48 h. Potency, µM (series often up to 28.7 µM), inactives show at the top dose activity change, negative = inhibition, usual class: inhibitors. actives 5.9% (n = 310,000). AID 504832, 2011; further: potency means the concentration at half of the fitted maximal effect; on the % scale 0 is the no-effect control and ±100 the full control effect
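Parasite viability was followed by luminescence of a genomically integrated firefly luciferase. Cultures held 0.1% parasitemia at 2% hematocrit (final), incubated under 5% CO2 at 37 C.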
Shiga toxin inh – A qHTS for Small Molecule Inhibitors of Shiga Toxin; actives 9.2% (n = 290,000); Vero cells, Shiga toxin protein synthesis inhibition reporter; AID 2315, 2010; inhibition, % at 38.7 µM; in the data active means inhibition mostly above about 28%, no sharp cut-off; inactive means mostly below about 43%; further: 0% is about no effect
CHX counter – Cycloheximide Counterscreen for Small Molecule Inhibitors of Shiga Toxin | cell reporter, cycloheximide protein synthesis inhibition counterscreen | actives 12% (n = 300,000) | max response, % | AID 2314, 2010; in the data active means max response mostly above about 13%, no sharp cut-off; inactive means mostly below about 14%; further: read at 38.3 µM for the half of the compounds with a filed dose; 0% is about no effect
* = called active by the depositor; ? = inconclusive; . = no result given; [ ] = dose if it differs, or a comment. A selection: hits, their analogues and other compounds. The true share with any hit is near 22%. Unless noted, the call rests on the fitted dose curve; in most records, active means well fitted inhibition curve with a large enough effect; inconclusive means small, poorly fitted or top-dose-only effect, or another doubt; inactive means no such curve, though single readings can be large or run the other way.

SMILES	LmPK inh	Pf growth 96h	Pf growth 48h	Shiga toxin inh	CHX counter
COc1ccc(Cl)cc1NC(=O)CN1CCC(n2nnc3cc(C)ccc32)CC1	7%	8%	?	-10	-7
O=C(CSc1nnc2c(n1)[nH]c1ccccc12)Nc1nncs1	1%	?	20%	-9	-6
CCOc1ccc(-c2cn3ccccc3n2)cc1	13µM*	-6%	-2%	37	6
O=C(Nn1c(SCc2ccc(F)cc2)nc2ccsc2c1=O)c1ccccc1	7%	13µM*	39%	19	28*
Fc1ccccc1Cc1noc(CN2CCC(OCc3cccnc3)CC2)n1	2%	43%	47%	59*	22*
O=[As]O[As]=O (stereo not given)	.	1.9µM*	1.9µM*	.	.
CCOc1cc(/C=N/Nc2nn3cnnc3c3ccccc23)ccc1O	16µM*	33%	?	25	12*
Cc1ccc(NC(=O)c2ccncc2)cc1S(=O)(=O)N(C)C	-1%	12%	18%	7	0
CCC(=O)c1ccc(N2CCN(C(=O)c3cc([N+](=O)[O-])ccc3N3CCN(C)CC3)CC2)c(F)c1	-3%	9.3µM*	?	29	0
COC(=O)C1=C(c2ccc(-c3ccccc3)c(F)c2)C[C@@H]2CC[C@H]1N2C(=O)NCCOc1ccccc1	.	?	3.3µM*	.	.
O=C(CCNC(=O)c1ccccc1Cl)NCCC1=CCCCC1	.	14%	?	.	.
CC(C)(C)NC(=O)CSc1nnc(C2CC2)n1-c1ccccc1	5%	2%	8%	6	2
CC(=O)O[C@H]1C(=O)[C@@]2(C)C([C@H](OC(=O)c3ccccc3)[C@]3(O)C[C@H](O)C(C)=C1C3(C)C)[C@]1(OC(C)=O)CO[C@@H]1C[C@H]2O (stereo not given in full)	-7%	4%	43%	-2	-2
C[C@H](NC(=O)OC(C)(C)C)C(=O)N/N=C/c1cccc2nccnc12	-4%	10%	-1%	-14	-3
CCCCCCn1c(=O)c(C(=O)Nc2ncccc2C)c(O)c2ccccc21	0%	?	?	-7	-1
C=Cn1ccnc1P(=S)(c1nccn1C=C)c1nccn1C=C	-7%	?	?	-11	-2
CCOC(=O)c1ccc(NC(=O)c2cc(F)c(F)cc2Cl)cc1	0%	-13%	11%	48	18*
Cc1cccc(CC2CC(=O)N(c3nc4ccccc4s3)C2=O)c1 (stereo not given)	3%	92%[1.15 µM]	-3%	-7	-1
OCCN=C1CCCc2c1[nH]c1ccc(Cl)cc21	4%	184%	123%	24	-3
O=C(Nc1cccc(S(=O)(=O)NC2=NCCC2)c1)c1ccc(OC(F)F)cc1	.	-13%	26%	.	.
COc1ccc(N(C(=O)CNC(=O)c2cccs2)C(C(=O)NC2CCCC2)c2ccncc2)cc1 (stereo not given)	-5%	13µM*	-5%	-4	-4
Cc1ccccc1-n1nnnc1SCc1cc(=O)n2ccsc2n1	3%	-23%	-1%	-7	9
Cn1c(Cl)c(C(=O)Nc2ccccc2)c2ccccc21	-1%	51%	7%	41*	23*
Cc1nc(SCc2ccccc2)c(C(F)(F)F)c(=O)[nH]1	-2%	5.2µM*	8%	6	0
Cc1cccc(NC(=S)NNC(=O)c2sccc2C)c1	?	.	141%	107	25*
SMILES	LmPK inh	Pf growth 96h	Pf growth 48h	Shiga toxin inh	CHX counter
O=[N+]([O-])c1cccc(-c2ncc3ccccn23)c1	1%	50%	?	68*	31*
FC(F)Oc1ccc(C2N=C(c3ccccc3)NO2)cc1 (stereo not given)	0%	191%	123%	79*	45*
CC(=O)NC1=C(N(C)C2CCS(=O)(=O)C2)C(=O)c2ccccc2C1=O (stereo not given)	-2%	2.1µM*	13µM*	35	17
C/C(Cn1cnc([N+](=O)[O-])n1)=N/NC(=O)COc1c(Cl)cc(Cl)cc1Cl	1%	41%	-3%	-10	13
COC1CCCCC1Nc1cccc(SC)c1 (stereo not given)	-10%	.	28%	14	-1
N#Cc1ccc(C(=O)CSc2n[nH]c(=O)n2-c2cccnc2)cc1	-1%	44%	9%	22	3
O=C(Cc1cccs1)Nc1cccc(-c2nc3ccccc3o2)c1	1%	?	3%	2	23
Cc1ccc(C(=O)N2CCNC(=O)C2CC(=O)Nc2ccccc2)cc1 (stereo not given)	-4%	47%	0%	-7	-2
CC1(CC(=O)N/N=C/c2cc([N+](=O)[O-])c(O)cc2O)OCCO1	-1%	-6%	-18%	-10	1
Cc1cc(=O)[nH]c(SCC(=O)N2C(C)CCCC2C)n1 (stereo not given)	-4%	-3%	10%	7	-2
COc1ccc(CCN(C)CC(O)COC(c2ccc(F)cc2)c2ccc(F)cc2)cc1OC (stereo not given)	0%	10µM*	13µM*	-10	-3
CCOC(=O)COc1ccc2c(C)c(CCN(CC)CC)c(=O)oc2c1Cl	.	?	-4%	-12	-3
Cc1scc(C(=O)N/N=C/c2ccc(OC(C)C)cc2)c1C	-2%	.	-29%	115*	44*
CCOC(CNC(=O)c1cc(C)nn1-c1ccccc1)OCC	-2%	.	6%	9	-2
CC(C)Cn1c(N)c(C(=O)COC(=O)C2CC(=O)N(Cc3ccccc3Cl)C2)c(=O)n(C)c1=O (stereo not given)	-6%	0%	-14%	-17	10
CC(C)OC(=O)CSc1nc(N)c(C#N)cc1C#N	1%	-15%	-24%	42*	27*
Cc1cccc(NC(=S)NC23CN4CN(CN(C4)C2)C3)c1C	-2%	?	8%	34	6
CC(C)CNC(=O)c1c(N)n(Cc2ccc3c(c2)OCO3)c2nc3ccccc3nc12	8%	.	6.6µM*	-8	-7
CC(=O)c1sc(-c2ccc(Cl)cc2)cc1N	4%	?	-22%	35*	27*
COc1cccc(N/C(C)=C/C(=O)c2ccc(Br)cc2)c1	-1%	-22%	191%	32	21
Cc1ccc(NC(=O)CN(C)C(=O)/C=C/c2cccs2)cc1	4%	?	16%	-3	9.6*
COC(=O)C(CCSC)NC(=O)c1cc2c(n(-c3ccccc3)c1=O)CC(C)(C)CC2=O (stereo not given)	0%	3.7µM*	-20%	6	-4
Cc1nc(-c2cccc(S(=O)(=O)N3CCOCC3)c2)cs1	1%	72%	13µM*	2	-2
CC(C)NC(=O)C1COc2ccccc2O1 (stereo not given)	-1%	-1%	-13%	17	9
O=C(C1CCCN(c2ncnc3c2nc2n3CCCCC2)C1)N1CCN(c2ccccc2)CC1 (stereo not given)	0%	?	?	-6	-1
O=C(Nc1ccc(NC(=O)c2ccco2)c(Cl)c1)c1ccc2c(c1)OCCO2	2%	165%	109%	64*	27*
COC(=O)C1=C(c2ccc(-c3ccccc3)c(F)c2)C[C@@H]2CC[C@H]1N2C(=O)N1CCCCC1	.	?	10µM*	.	.
Cc1csc(NC(=O)c2ccc(S(C)(=O)=O)cc2)n1	3%	148%	348%	72*	40*
